Screening results deposited in PubChem by National Center for Advancing Translational Sciences (NCATS).
TGFb SMAD3 inh: qHTS for Inhibitors of TGF-b | HepG2 CAGA-GFP TGF-b/SMAD3 reporter, GFP fluorescence, 18 h; TGF-beta stimulated, 500 pg/mL final | AID 588855, 2011 | Potency, µM (top dose mostly 46.1 µM), actives largely listed as inhibitors | hit rate 1.2% among 410,000; also: nearly all actives have a fitted effect of over 65% in size
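Inhibition was scored as loss of TGF-beta-induced (500 pg/mL final, 18 hours, 37 degrees C) GFP in HEPG2 cells carrying a CAGA-GFP reporter, in DMEM with 1% FBS. Well GFP was summed per cell; Activity was normalised to unstimulated and stimulated DMSO wells, then concentration-response fitting.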
ATXN2 expr inh: Primary qHTS for Inhibitors of ATXN expression | HEK-293 ATXN2-luciferase reporter, luminescence, 24 h | Potency, µM (doses to about 57 µM), actives largely listed as inhibitors | hit rate 0.72% among 360,000; also: nearly all actives have a fitted effect of over 55% in size
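qHTS (up to 57 uM final) was run with 24 h compound exposure of reporter cells at 37 °C. Each well was multiplexed: SteadyGlo luminescence measured ATXN2-luciferase expression after a fluorogenic Gly-Phe-AFC viability readout (25 uM final).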
ATXN viability: Viability Counterscreen for Primary qHTS for Inhibitors of ATXN expression; hit rate 0.49% among 400,000; S2 cells (HEK-293 line with an ATXN2-luciferase reporter) viability, CellTiter-Fluor protease fluorescence, 24 h; Potency, µM (titrated, usually from 56.7 µM), most hits filed as cytotoxic; AID 651635, 2014; also: nearly all actives have a fitted effect of over 40% in size
HepG2 viability: qHTS for Inhibitors of TGF-b: Cytotox Counterscreen | HepG2 CAGA-GFP viability, ATP luminescence, 18 h | Potency, µM (doses to about 46.1 µM), usual class: cytotoxic | hit rate 0.76% among 410,000 | AID 588856, 2011
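CellTiter-Glo luminescence gave cytotoxicity after 18 hours at 37 degrees C. The cells were HepG2 CAGA-GFP in 1% FBS DMEM, stimulated with 500 pg/mL TGF-beta after compound addition. %Activity was normalised to no-cell wells (complete cell-killing) and DMSO (no toxicity), and curves were fitted and classified.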
TDP1 cell CPT: qHTS for Inhibitors of human tyrosyl-DNA phosphodiesterase 1 (TDP1): qHTS in cells in presence of CPT | chicken DT40 Tdp1-/-;hTDP1 cells + 20 nM CPT, ATP luminescence, 48 h | Potency, µM (doses to about 46.2 µM), actives largely listed as inhibitors | hit rate 12% among 420,000; also: nearly all actives have a fitted effect of over 55% in size
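Chicken DT40 Tdp1-/- cells stably complemented with human TDP1 were seeded at 400 cells/well in medium containing 20 nM camptothecin, exposed to pin-transferred compounds, and grown at 37 °C for at least 48 hr. Viability was read as ATP luminescence.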
DT40 TDP1 no CPT: qHTS for Inhibitors of human tyrosyl-DNA phosphodiesterase 1 (TDP1): qHTS in cells in absence of CPT. DT40 Tdp1-/- hTDP1 cells, no CPT, ATP luminescence, 48 h. Potency, µM (highest dose often 46.2 µM), hits mostly inhibitors. hit rate 15% among 420,000. AID 686978, 2013; also: nearly all actives have a fitted effect of over 55% in size
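Growth kinetics read by CellTiter-Glo luminescence after ≥48 hr at 37 °C. Cells: DT40 Tdp1-/- stably carrying human TDP1, 400 per well, compound exposure in the absence of CPT (DMSO vehicle).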
Numbers stand for hits; – = inactive; ? = inconclusive; · = no result shown. An excerpt weighted towards active compounds, which were near 17% of everything screened. Calls follow the shape of the dose curve; as a rule, active = well fitted curve in the direction sought with a large enough effect; inconclusive = small, poorly fitted or top-dose-only effect, or another doubt; inactive = no such curve, though single readings can be large; an effect the other way counts as inactive or inconclusive.

SMILES | TGFb SMAD3 inh | ATXN2 expr inh | ATXN viability | HepG2 viability | TDP1 cell CPT | DT40 TDP1 no CPT
CO[C@@H]1[C@@H](O[C@@H]2O[C@H](C)[C@@H](O[C@H]3C[C@@](C)(O)[C@@H](O)[C@H](C)O3)[C@H](N(C)C)[C@H]2O)[C@@H](CC=O)C[C@@H](C)[C@@H](O[C@@H]2CC[C@H](N(C)C)[C@@H](C)O2)/C=C/C=C/C[C@@H](C)OC(=O)C[C@H]1O | · | · | – | · | – | –
CC(C(=O)NCC(=O)Nc1ccc(F)c(F)c1F)N1CCN(c2ccc(O)cc2)CC1 (centres undefined) | – | – | – | – | ? | 14.6µM
COc1ccc2cc3c(N)nn(C(=O)c4ccc(OC)c(OC)c4)c3nc2c1 | – | – | – | – | – | –
O=C(CSc1nccn1Cc1ccco1)Nc1ccccc1C(F)(F)F | – | – | – | – | – | –
Cc1c(C(=O)N2CCOCC2)sc(NC(=O)c2ccc([N+](=O)[O-])cc2)c1C#N | – | ? | ? | – | ? | ?
COc1ccc(OC)c(/C=C/C(=O)NCCc2nc3ccccc3[nH]2)c1 | – | – | – | – | 7.31µM | 11.6µM
COC(=O)[C@]12CCCCC=C1N(CCc1ccc(OC)c(OC)c1)C(=O)[C@H](CC(=O)NCc1ccccc1)C2 | · | · | · | · | ? | 21µM
Nc1[nH]c(C(=O)c2ccccc2)c(-c2ccncc2)c1C(=O)NCCc1c[nH]c2ccccc12 | · | – | ? | · | ? | ?
CCCC(=O)Nc1ccc(Cl)c(NC(=O)c2cccc(OC)c2)c1 | – | · | – | – | ? | ?
Cn1c(NCCN2CCCC2)nc2cc(-c3ccsc3)sc2c1=O | – | ? | – | – | 21µM | 15µM
O=C(c1ccc(Cl)s1)N1CCN(c2ccccc2)CC1 | – | – | – | – | – | –
FC(F)Oc1ccc(NC(=S)NCc2ccccc2)cc1 | – | – | – | – | – | ?
COc1ccccc1NC(=O)Cn1c(O)c(N=NC(=O)c2ccccc2O)c2ccccc21 | – | ? | ? | – | 0.92µM | 1.8µM
COc1ccc(C(=O)c2[nH]c(N)c(C(=O)NCCc3c[nH]c4ccccc34)c2-c2ccc(C(F)(F)F)cc2)cc1 | · | – | – | · | 16.4µM | 20.6µM
Cc1cccc(-n2c(-c3ccco3)nc3c(cnn3-c3ccc(F)cc3)c2=O)c1 | ? | – | – | – | 16.4µM | 16.4µM
O=C(Nc1ccc(-c2nc3ccccc3[nH]2)cc1)c1cccc(N2C(=O)CCC2=O)c1 | – | – | – | – | ? | 12µM
COc1cc(/C=N\NC(=O)c2ccc(-c3ccccc3)cc2)cc(OC)c1O | – | – | – | – | ? | –
CNC(=S)N/N=C1\CC(c2ccccc2)Oc2ccccc21 (centres undefined) | – | – | – | – | 5.17µM | 2.59µM
CN(C)c1ccc(NC(=O)CCSc2nc(-c3ccco3)cc(C(F)(F)F)n2)cc1 | – | · | · | – | ? | 18µM
Cc1c(NC(=O)CSc2nnc(Nc3ccccc3)s2)c(=O)n(-c2ccccc2)n1C | – | – | ? | – | – | –
CC1CN(C(=S)Nc2ccc(F)cc2F)CC(C)O1 (centres undefined) | – | – | – | – | – | –
CC(C)(C)c1csc(NC(=O)CCc2ccccc2)n1 | – | – | – | – | ? | ?
COc1ncc2nc(CCc3ccccc3)c(=O)n(CCc3ccccc3)c2n1 | · | · | · | · | ? | –
O=C(Nc1ccc2c(c1)CCCN2C(=O)c1cccs1)c1cccc(F)c1 | – | ? | ? | – | ? | ?
COc1ccccc1NC(=S)N(Cc1ccccc1)Cc1cccs1 | – | – | – | – | – | –
SMILES | TGFb SMAD3 inh | ATXN2 expr inh | ATXN viability | HepG2 viability | TDP1 cell CPT | DT40 TDP1 no CPT
O=C(c1ccc2c3n(nc2c1)-c1ccccc1CO3)N1CCOCC1 | – | – | – | 7.9µM | 8.2µM | 9.2µM
CCCOc1ccc(F)cc1-c1cc(C(=O)Nc2ccc(OC)cc2C)[nH]n1 | – | – | – | – | ? | ?
Cn1c(=O)c(CCc2ccccc2)nc2cnc(OCc3ccccc3)nc21 | · | · | · | · | – | –
Cc1nc2c3cc(Cl)ccc3n(CCN3CCCCC3)c2s1 | – | – | – | – | 20.6µM | 23.1µM
CCOC(=O)NC(=O)c1cn(Nc2ccccc2)c(=O)[nH]c1=O | – | – | – | – | – | –
Cc1ccc(NC(=O)C(=O)NCC(c2ccc3c(c2)OCO3)N2CCN(C)CC2)cc1C (centres undefined) | – | – | – | – | 16µM | ?
OC[C@@H]1CN(Cc2ccc3c(c2)OCO3)C[C@H](n2cnc3c(N4CCN(c5ccccc5)CC4)ncnc32)O1 | – | ? | – | – | 18.4µM | ?
COc1cccc(CNC(=O)CN2C(=O)N(c3cc(C)ccc3C)S(=O)(=O)c3ccccc32)c1OC | ? | – | ? | – | 13µM | 23µM
CCc1nnc(NC(=O)Nc2ccccc2OC)s1 | – | – | – | – | – | –
CC(=O)/C(=N/Nc1cccc(C)c1)N1CCOCC1 | – | – | – | – | 6.5µM | ?
CCOC(=O)c1cc(-c2ccc(C)cc2)n(CCCC(=O)Nc2cc(C)ccc2C)c1 | – | · | · | – | ? | ?
CC(=O)OC[C@@H]1CN(Cc2ccccc2)C[C@H](n2cnc3c(NC(C)C)ncnc32)O1 | – | – | – | – | – | ?
COc1cccc(Cn2c(=O)c(-c3cn(C)c4ccccc34)nc3cnc(N4CCNCC4)nc32)c1 | · | · | · | · | 7.3µM | 21µM
COc1cc(NC(=O)C2CCCCC2)c(OC)cc1NC(=O)CN1CCCCC1 | – | – | – | – | ? | 16.4µM
CCC(=O)Nc1ccc2ccccc2c1 | – | – | – | – | – | –
Cc1c(N)cc[n+](CC(=O)c2ccccc2)c1C | – | – | – | – | 21µM | 21µM
O=C(NC1CCCc2c1cnn2-c1ccccc1F)c1ccccn1 (centres undefined) | – | · | – | – | ? | ?
Cc1onc(-c2ccccc2Cl)c1C(=O)N(C)C1CCCCC1 | ? | – | – | – | 4.6µM | 3.7µM
